# Reference: paper PMC11062922 (Nature Chemical Biology, 2023)
# Like-named read-outs stand apart in the source and are kept apart here.
# How the values were obtained:
# Set-up in all cases: species or system human, MV4-11 + K-562 + COLO205 + SK-N-BE2 + OVCAR-8
# [1] = tested on: SMC4; settings: read-out: apparent Kd, n = 1
# [2] = tested on: JAK1; settings: read-out: apparent Kd, n = 1
# [3] = tested on: LATS1; settings: read-out: apparent Kd, compound concentrations: 100 nM and 1000 nM (sheet 'Samples'), n = 1
# [4] = tested on: PKN1; settings: read-out: apparent Kd, n = 1
# [5] = tested on: PRKACB; settings: read-out: apparent Kd, n = 1
# [6] = tested on: RPS6KA3; settings: read-out: apparent Kd, compound concentrations: 100 nM and 1000 nM (sheet 'Samples'), n = 1
# [7] = tested on: TBK1; settings: read-out: apparent Kd, compound concentrations: 100 nM and 1000 nM (sheet 'Samples'), n = 1
# [8] = tested on: MAP3K6; settings: read-out: apparent Kd, compound concentrations: 100 nM and 1000 nM (sheet 'Samples'), n = 1
# [9] = tested on: AGK; settings: read-out: apparent Kd, n = 1
# [10] = tested on: NEK3; settings: read-out: apparent Kd, compound concentrations: 100 nM and 1000 nM (sheet 'Samples'), n = 1
# [11] = tested on: PKN2; settings: read-out: apparent Kd, n = 1
# [12] = tested on: MDN1; settings: read-out: apparent Kd, n = 1
# [13] = tested on: RAB14; settings: read-out: apparent Kd, n = 1
# [14] = tested on: MTHFD1; settings: read-out: apparent Kd, n = 1
# [15] = tested on: WEE1; settings: read-out: apparent Kd, n = 1
# [16] = tested on: ARAF; settings: read-out: apparent Kd, compound concentrations: 100 nM and 1000 nM (sheet 'Samples'), n = 1
# [17] = tested on: CAMK4; settings: read-out: apparent Kd, n = 1
# [18] = tested on: ATR; settings: read-out: apparent Kd, n = 1
# [19] = tested on: CDK10; settings: read-out: apparent Kd, n = 1
# [20] = tested on: PRKCI; settings: read-out: apparent Kd, n = 1
# [21] = compound concentrations:100 nM and 1000 nM (sheet 'Samples')
compound,measurement,setting,value
Nc1nc(-c2ccc3c(N)n[nH]c3c2)cc(N2CCCCC2)n1 [GSK2228768A],potency estimated from few doses,[1]; [21],2040 nM
O=C1N=C(NCc2cccs2)SC1Cc1ccc2ncccc2c1 (stereo not shown) [RO4629078-000],potency estimated from few doses,"[2]; compound concentrations: 100 nM and 1000 nM (sheet 'Samples'), CATDS: 8.4918440228529003E-3",1060 nM
same,potency estimated from few doses,[3]; CATDS: 8.7867541844469099E-3,953 nM
same,potency estimated from few doses,"[4]; compound concentrations: 100 nM and 1000 nM (sheet 'Samples'), CATDS: 8.6120949637054304E-3",1010 nM
same,potency estimated from few doses,"[5]; compound concentrations: 100 nM and 1000 nM (sheet 'Samples'), CATDS: 8.4250069561530305E-3",1080 nM
same,potency estimated from few doses,[6]; CATDS: 8.4062550540876194E-3,1090 nM
same,potency estimated from few doses,[7]; CATDS: 7.6855251717376097E-3,1490 nM
CNC1=NC(=O)/C(=C/c2ccc3ncccc3c2)S1 [RO4595949-000],potency estimated from few doses,[8]; CATDS: 5.3158736559022798E-2,1510 nM
Cl.Cl.Cl.c1ccc(Oc2ccc(Nc3ccnc4cc(-c5ccc(CN6CCNCC6)o5)ccc34)cc2)nc1.c1ccc(Oc2ccc(Nc3ccnc4cc(-c5ccc(CN6CCNCC6)o5)ccc34)cc2)nc1 [GW567142A],potency estimated from few doses,"[9]; compound concentrations: 100 nM and 1000 nM (sheet 'Samples'), CATDS: 1.95822774177494E-2",1230 nM
same,potency estimated from few doses,[10]; CATDS: 1.7301178546407801E-2,1910 nM
same,potency estimated from few doses,"[11]; compound concentrations: 100 nM and 1000 nM (sheet 'Samples'), CATDS: 1.6443566928173701E-2",2350 nM
COc1ccc(Nc2nccc(N3CCC(NC(=O)Nc4ccc5c(c4)OCO5)C3)n2)cc1 (stereo not shown) [GSK1379745A],potency estimated from few doses,"[12]; compound concentrations: 100 nM and 1000 nM (sheet 'Samples'), CATDS: 4.1972847016179399E-2",1360 nM
same,potency estimated from few doses,"[13]; compound concentrations: 100 nM and 1000 nM (sheet 'Samples'), CATDS: 3.8007636055388601E-2",1680 nM
CCn1cc(-c2ccnc3[nH]c(-c4cccc(CN(C)C)c4)cc23)c(-c2ccc(NC(=O)N(C)C)cc2)n1 [GSK1070916],potency estimated from few doses,[12]; [21],2000 nM
O=C1N=C(NCCc2ccccn2)S/C1=C\c1ccc2ncccc2c1 [RO4508346-000],potency estimated from few doses,"[14]; compound concentrations: 100 nM and 1000 nM (sheet 'Samples'), CATDS: 6.5916651027534801E-2",1980 nM
CCN(CC)CCOc1ccc(Nc2ncc3cc(-c4c(Cl)cccc4Cl)c(=O)n(C)c3n2)cc1 [SB-601273],potency estimated from few doses,[15]; [21],171 nM
CC(=O)N1CCN(c2ccc(Nc3nccc(-c4sc(C(C)C)nc4-c4cccc(NS(=O)(=O)c5ccccc5)c4)n3)cn2)CC1 [GSK1645872A],potency estimated from few doses,[16]; CATDS: 2.3399978491415799E-2,1560 nM
Fc1ccc(-c2c(-c3ccncc3)[nH]c3nccnc23)cc1 [RO1155697-000],potency estimated from few doses,[9]; [21],1640 nM
same,potency estimated from few doses,[17]; [21],1550 nM
CS(=O)(=O)c1ccc(-c2cnc(N)c(C(=O)Nc3ccccc3)n2)cc1 [VE-821],potency estimated from few doses,"[18]; compound concentrations: 100 nM and 1000 nM (sheet 'Samples'), CATDS: 0.19985195991101001",648 nM
CN1CCN(Cc2ccc(NC(=O)Nc3ccc(N(C)c4ccnc(Nc5ccc(CS(C)(=O)=O)cc5)n4)cc3)cc2)CC1.Cl [GW827654A],potency estimated from few doses,"[19]; compound concentrations: 100 nM and 1000 nM (sheet 'Samples'), CATDS: 3.5844771224848297E-2",1570 nM
O=S(=O)(CCOCc1ccc(-c2ccc3ncnc(Nc4ccc(OCc5cccc(F)c5)c(Cl)c4)c3c2)o1)c1ccccc1 [GW615311X],potency estimated from few doses,[8]; CATDS: 2.8394321566467099E-2,1310 nM
same,potency estimated from few doses,[10]; CATDS: 2.1900299581920201E-2,2460 nM
same,potency estimated from few doses,"[20]; compound concentrations: 100 nM and 1000 nM (sheet 'Samples'), CATDS: 2.29472037028754E-2",2160 nM
CNC(=O)c1ccccc1Nc1nc(Nc2cccc(CS(C)(=O)=O)c2)ncc1C.O=CO [GSK1520489A],potency estimated from few doses,[3]; CATDS: 9.9587793654228995E-3,1340 nM
same,potency estimated from few doses,[6]; CATDS: 1.12432401151655E-2,768 nM
same,potency estimated from few doses,[7]; CATDS: 1.25946113140399E-2,504 nM
same,potency estimated from few doses,"[15]; compound concentrations: 100 nM and 1000 nM (sheet 'Samples'), CATDS: 2.0722471674581099E-2",127 nM
N#Cc1cccc(Nc2nccc(-c3cnn4ncccc34)n2)c1 [GW778894X],potency estimated from few doses,[19]; [21],405 nM
CC(C)c1nc(-c2cccc(NS(=O)(=O)c3c(F)cccc3F)c2F)c(-c2ccnc(Nc3ccc(N4CCOCC4)nc3)n2)s1 [GSK2008607A],potency estimated from few doses,[16]; CATDS: 1.81049419419274E-2,2030 nM
Nc1nc(N)c2nc(-c3ccccc3)[nH]c2n1 [SKF-12778],potency estimated from few doses,[18]; [21],520 nM
same,potency estimated from few doses,[2]; [21],953 nM
same,potency estimated from few doses,[5]; [21],1790 nM
same,potency estimated from few doses,[13]; [21],1300 nM
CN1CCN(Cc2ccc(-c3ccc4c(Nc5ccc(Oc6ccccn6)cc5)ccnc4c3)o2)CC1 [GW567140X],potency estimated from few doses,"[17]; compound concentrations: 100 nM and 1000 nM (sheet 'Samples'), CATDS: 3.2094924147275203E-2",2000 nM
COc1cc(F)c(F)c(F)c1C(=O)c1cnc(NC2CCN(S(C)(=O)=O)CC2)nc1N [RO4600703-000],potency estimated from few doses,[14]; [21],1300 nM
Nc1c(C(=O)c2ccccc2)cnn1-c1ccc(F)cc1 [RO1151246-000],potency estimated from few doses,[11]; [21],1910 nM
same,potency estimated from few doses,[20]; [21],2030 nM
COc1ccc(C2=NC(c3ccc(Cl)cc3F)C(C(=O)Nc3ccc4[nH]ncc4c3)=C(C)N2)cn1.O=C(O)C(F)(F)F (stereo not shown) [GSK534913A],potency estimated from few doses,[4]; [21],2050 nM
O=C1NC(=O)C(c2cccc(Cl)c2)=C1Nc1ccc(O)c(Cl)c1 [SB-409514],potency estimated from few doses,"[1]; compound concentrations: 100 nM and 1000 nM (sheet 'Samples'), CATDS: 0.290936381936651",1760 nM
